# Data published in PubChem BioAssay (NCI).
# Values joined by “and” are separate entries in the source; they are usually repeats but may differ in a detail not shown here. Identical values can stand only once. This is part of a sample that, as a whole, favours compounds with a hit. Of some 83,000 tested, about 20% had one in any assay.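 48-hour exposure, single concentration, 96-well plates; percent growth endpoint where 0 means no net growth. Active: below 10.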 Active and inactive are the calls of the source.
# System: SK-MEL-28 melanoma
# Experiment: NCI-60 one-dose screen, 48 h (100 = growth as untreated, 0 = no growth, -100 = all killed)
# Conditions: 10 µM unless noted
row,SMILES,growth
1,CCc1ccccc1-c1nc(CN[C@@H]2C[C@@H]3C[C@H]([C@H]2C)C3(C)C)c(C)o1,-80.3% (active)
2,Cc1ccccc1Nc1nnc(-c2c[nH]c3ccccc23)o1,61.3% (inactive)
3,Cc1ccc(/C=C/C(=O)c2ccc(S(=O)(=O)NCCNc3nc(N(C)C)nc(N4CCOCC4)n3)cc2)cc1,90.7% (inactive)
4,COC(=O)c1c(C(=O)OC)c2ccc3c4ccccc4ccc3n2c1C(=O)C(C)Br (centres undefined),65.4% (inactive)
5,COc1cc(CNC(=O)C[C@H](C)CCC=C(C)C)ccc1OCc1cn(-c2ccc(Cl)cc2Cl)nn1,96.3% (inactive)
6,Cc1cc(C(NC(=O)C2CC3(CC(Nc4cccc5c4C(=O)N(C4CCC(=O)NC4=O)C5=O)C3)C2)c2ccc3c(c2)OC(F)(F)O3)c(O)c2ncccc12 (centres undefined),0.772% (active)
7,O=C(CSc1nnc(-c2ccc(-c3nc4ccc(Cl)cc4[nH]3)cc2)o1)Nc1ccc(Br)cc1,-80.6% (active)
8,COc1ccc(-c2nc3ccccc3n2CC(=O)N=Nc2c(O)[nH]c3ccc(OC)cc23)cc1,81.2% (inactive)
9,Nc1cccc(-n2c(COc3ccc(I)cc3)nc3ccccc32)c1,98.9% (inactive) and 98.7% (inactive)
10,COC(=O)c1cc(C(=O)C(Br)Br)n2c1ccc1c3ccccc3ccc12,105% (inactive)
11,O=C(NN1C(=O)/C(=C/C=C/c2ccc([N+](=O)[O-])o2)SC1=S)c1ccc([N+](=O)[O-])cc1,-99% (active)
12,Cc1ccc2nc(NC(=O)Nc3cccc(Cl)c3)sc2c1,112% (inactive)
13,O=C1/C(=C/c2cccc3c2OCO3)Cc2c(F)cc(Br)cc21,115% (inactive)
14,CC(C)(C)C(=O)C1CC(C#N)=C2C=Cc3c(ccc4ccccc34)N21 (centres undefined),106% (inactive)
15,Cc1ccc(C(=O)Nc2cc(-c3ccncc3)cc(C(F)(F)F)c2)cc1C#Cc1cnc2cccnn12,16.2% (inactive)
16,CCOc1ccc(-c2cc(-c3cc(C(C)C)c(O)cc3C)nn2-c2ccc(S(N)(=O)=O)cc2)cc1,58.5% (inactive)
17,N#Cc1ccc(C(=O)CSc2nc3c(c(Nc4ccc(S(N)(=O)=O)cc4)n2)CCC3)cc1,48.5% (inactive)

row,SMILES,growth
1,COc1ccc2c(c1)C(Sc1ccc(Cl)cc1)c1c(nc(N)c(C#N)c1N)O2 (centres undefined),99.8% (inactive)
2,Fc1ccccc1CNc1nc(SCCN2CCOCC2)nc2c1cnn2CC(Cl)c1ccc(Br)cc1 (centres undefined),22% (inactive)
3,COc1ccc(-c2nnc3c(/C=C/c4ccc(Br)cc4)nc4ccccc4n23)cc1,72.4% (inactive)
4,Cc1nn(-c2ccccc2)c2ncn(CC(=O)N/N=C/c3ccccc3O)c(=O)c12,66.9% (inactive)
5,CCOC(=O)c1ccc(NC(=S)NC(=O)c2cccc(NC(=O)c3ccc(C)cc3)c2)cc1,85.2% (inactive)
6,COc1cc(/C=C/C(=O)c2cnn(-c3cc(=O)[nH]c4ccc(Cl)cc34)c2C)cc(OC)c1OC,-69.2% (active)
7,Cc1[nH]nc2ccc3nc(-c4cnn(CCO)c4)c4c(c3c12)CCCC4,75.6% (inactive)
8,CCC1(OC(=O)c2ccccc2SSCCOC(=O)CCCCC2SCC3NC(=O)NC32)C(=O)OCc2c1cc1n(c2=O)Cc2cc3ccccc3nc2-1 (centres undefined),96% (inactive)
9,CN(C)c1nc(NCCNS(=O)(=O)c2ccc(C(=O)/C=C/c3ccc(Cl)cc3)cc2)nc(N2CCOCC2)n1,76.6% (inactive)
10,C[C@@H]1CN(c2ccc3ncc(C#Cc4cncc(C(=O)Nc5ccc(CN6CCN(C)CC6)c(C(F)(F)F)c5)c4)n3n2)C[C@@H](C)O1,-58.4% (active)
11,O=C1Nc2ccccc2/C1=C\c1ccc(OCC(=O)c2ccc(Br)cc2)cc1,80.2% (inactive)
12,COc1ccc(NC(=O)NN2C(=O)c3ccccc3N(C)C2c2ccc(OC)cc2)cc1 (centres undefined),102% (inactive)
13,COc1ccc2c(c1)N=c1c-2cc2c(O)[nH]c(=S)n2c1=O,72.6% (inactive)
14,CCC(=O)c1c2c(c3ccc4c5ccccc5ccc4n13)C(=O)c1ccccc1C2=O,76.4% (inactive)
15,CC1=C(C(=O)Nc2ccccc2)C(c2cccc(Cl)c2Cl)n2c(nc3ccccc32)N1 (centres undefined),65.5% (inactive)
16,COc1cc(/C=N/NC(=O)c2ccc(OCc3nc4ccc(C)cc4[nH]3)cc2)cc(OC)c1OC,39.4% (inactive)
17,Cc1ccc(C2CC(c3ccc(NC(=S)Nc4ccccc4)cc3)=NN2c2ccc(S(N)(=O)=O)cc2)cc1 (centres undefined),-57.7% (active)
